About 83,000 compounds went through this panel and 20% of them were active in at least one assay; those are over-represented in the sample as a whole.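 Compound tested at a single concentration for 48 hours in 96-well plates; a percent growth value below 10 was scored as active.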 Values without a mark were called inactive. The source made the active and inactive calls.
Legend:
Test in all cases: NCI-60 one-dose screen, 48 h (100 = growth as untreated, 0 = no growth, -100 = all killed)
Conditions in all cases: 10 µM unless noted
NCI-H23 lung = system: NCI-H23 lung
NCI-H226 lung = system: NCI-H226 lung
NCI-H322M lung = system: NCI-H322M lung
HOP-62 NSCLC = system: HOP-62 NSCLC
NCI-H460 lung = system: NCI-H460 lung
HOP-92 NSCLC = system: HOP-92 NSCLC
NCI-H522 lung = system: NCI-H522 lung
A549/ATCC NSCLC = system: A549/ATCC NSCLC
786-0 renal = system: 786-0 renal
COLO 205 colon = system: COLO 205 colon

SMILES	growth (NCI-H23 lung)	growth (NCI-H226 lung)	growth (NCI-H322M lung)	growth (HOP-62 NSCLC)	growth (NCI-H460 lung)	growth (HOP-92 NSCLC)	growth (NCI-H522 lung)	growth (A549/ATCC NSCLC)	growth (786-0 renal)	growth (COLO 205 colon)
COc1ccccc1/C=C/C1=C(C)CCC(c2ccccc2OC)C1C (stereo not given)	26.8%	45.8%	33.4%	17.3%	3.73% (active)	-35% (active)	-45% (active)	21.2%	12%	-45.3% (active)
N#C/C(=N\Nc1ccccc1)C(=O)Nc1cc(-c2ccccc2)nn1-c1ccccc1	6.94% (active)	25.6%	8.62% (active)	52.8%	6.6% (active)	-18.6% (active)	15.4%	30.4%	50.5%	48.4%
Cc1nc2ccccc2c(/C=C/c2ccc(Br)cc2)c1C(=O)/C=C/c1ccccc1	8.31% (active)	25.1%	35.3%	-35.1% (active)	-56.4% (active)	53.1%	-34.9% (active)	14.8%	2.23% (active)	-29.5% (active)
CC(=O)/C(Br)=C/c1ccc(Br)o1	68.4%	85.4%	102%	137%	105%	33.8%	55.7%	102%	5.9% (active)	73.8%
O=C1/C(=C/c2ccccc2)COc2ccc(O)cc21	97.2%	104%	99.3%	104%	103%	93.7%	73.5%	90.5%	86.9%	93.2%
Cc1ccc(Nc2cc(N)nc(N)n2)cc1	91.4%	110%	98.5%	101%	101%	90%	94.3%	97.3%	99.6%	105%
NC(=N\N=C/c1ccc(Cl)cc1Cl)/C(N)=N\N=C/c1ccc(Cl)cc1Cl	87.1%	62.8%	41%	83%	20.7%	43.8%	79.8%	62.5%	3.29% (active)	71.6%
CCC(=C(c1ccc(OCCN(CC)CC)cc1)c1ccc(OCCN(CC)CC)cc1)c1ccc(Cl)cc1	68.7%	109%	-8.03% (active)	-27% (active)	-81.4% (active)	33.5%	-39.4% (active)	-75% (active)	-95.4% (active)	-69% (active)
O=C(O)c1cc2ccccc2s1	101%	98.2%	110%	96.9%	104%	90%	107%	104%	106%	113%
Oc1cccc(-c2nc(-c3n[nH]c(=S)n3-c3ccccc3)cc3c2[nH]c2ccccc23)c1	43.3%	52.6%	13.7%	28.4%	8.82% (active)	63.3%	-28.3% (active)	48.3%	18.4%	68%
C#CCOC(=O)C(N)CSSCC(N)C(=O)O (stereo not given)	103%	112%	91.2%	94.9%	90.4%	97.5%	86.1%	98.2%	100%	104%
C1=C2CCCC3=Cc4ccccc4OC23Oc2ccccc21	42.3%	56.4%	50.8%	41.6%	13.5%	61.4%	3.9% (active)	32.7%	26.4%	25.4%
CN1CCN(Cc2ccc(NC(=O)c3cc(C#Cc4cnc(N)c5ncccc45)n(C)n3)cc2C(F)(F)F)CC1	97.8%	115%	127%	100%	9.09% (active)	103%	99.7%	47.5%	9.92% (active)	115%
C=C1C(=O)O[C@H]2[C@H]1CC/C(CNC(=O)/C=C/c1cc(OC)c(OC)c(OC)c1)=C\CC[C@@]1(C)O[C@@H]21	-31.3% (active)	-61.8% (active)	60%	26%	82.3%	-36% (active)	-93.5% (active)	40%	-68.5% (active)	-86.5% (active)

From PubChem BioAssay (NCI)
